FadD28 FP inh: inhibitors of FadD28 bisubstrate probe binding, primary screen, biochemical, fluorescence polarization, single point; inhibition, % at 12.5 µM; 360,000 tested, 0.22% active; in the data active = inhibition above about 8.5%, passing the limit was not always enough
PrP UTR inh: inhibition of PrP 5' UTR reporter expression; cell-based PrP 5' UTR mRNA reporter, plate reader; inhibition, % (no concentration beside the values); 340,000 tested, 0.35% active; AID 488862, 2010; in the data active = inhibition above about 52%; note: 0 = median of the neutral control wells
BioA inh: M. tuberculosis BioA enzyme inhibitors, primary screen, biochemical, plate reader, single point, HTS; 7,8-diaminopelargonic acid synthase BioA (Mycobacterium tuberculosis); purified M. tuberculosis BioA enzyme; inhibition, % at 9.99 µM; 360,000 tested, 0.096% active; AID 602481, 2012; in the data active = inhibition above about 40%
Yp Topo-I inh: Yersinia pestis topoisomerase I inhibitors, primary screen, biochemical, cleavage product accumulation, plate reader, single point; DNA topoisomerase I (Yersinia pestis CO92); Y. pestis Topo-I cleavage product accumulation; activity, % at 10 µM; 360,000 tested, 0.064% active; AID 504884, 2011; in the data active = activity above about 50%, passing the limit was not always enough
TcdB inh: TcdB glycohydrolase inhibitors, primary screen, biochemical, single point, plate reader | Toxin B (Clostridioides difficile), P18177 | TcdB glycohydrolase enzymatic assay | inhibition, % at 9.99 µM | 350,000 tested, 0.24% active; in the data active = inhibition above about 10%
PfHsp40 yeast: rescue of yeast from PfHsp40 toxicity, primary screen, S. cerevisiae, ATP luminescence; 340,000 tested, 0.68% active; S. cerevisiae expressing PfHsp40, growth rescue; growth rescue, % at 12.5 µM; in the data active = growth rescue above about 28%, passing the limit was not always enough;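 note: yeast W303a lacking pdr1 and pdr3 grown in galactose medium; growth measured after three days at 30 °C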
* = called active by the depositor; u = inconclusive; x = no result shown. An excerpt weighted towards active compounds, which were near 1.2% of everything screened.

SMILES	FadD28 FP inh	PrP UTR inh	BioA inh	Yp Topo-I inh	TcdB inh	PfHsp40 yeast
CC(C)CN1CCN(CC#Cc2ccccc2)CC1CCO (stereo not given)	-2	-8	x	-8	10*	0
O=C(NCC[C@H]1CC[C@H](NS(=O)(=O)Cc2ccccc2)[C@@H](CO)O1)C1CCCC1	x	x	-1	x	2	x
Clc1ccc(-c2ccn[nH]2)cc1	-2	-24	x	4	1	0
CC1CCCCN1C(=O)c1cccc(NC2=C(Cl)C(=O)N(Cc3ccccc3)C2=O)c1 (stereo not given)	0	-20	-2	26	x	31*
O=C1CC(c2ccccc2)c2ccccc21 (stereo not given)	-2	-25	x	-12	0	0
CO[C@@H]1CN(C)C(=O)c2ccc(NC(=O)Cc3ccccc3)cc2OC[C@H](C)NC[C@@H]1C	x	x	0	x	-2	x
CC(=O)NC(c1ccc(Cl)cc1Cl)c1ccc2cccnc2c1O (stereo not given)	-2	22	-1	3	0	445*
Cc1cccc(NC(=O)Cn2c(=O)n3nc(CCn4nc(C)cc4C)nc3c3ccccc32)c1	9.0*	-6	1	1	x	3
Cc1ccc(CN2C(=O)CN=C(c3ccccc3)c3ccccc32)cc1	-5	-16	5	13	12*	1
COc1ccc(Cn2c(O)c(/C=N/NC(=O)c3cccnc3)c3ccccc3c2=O)cc1	14*	-13	x	-2	2	u
CN1C(=O)c2cc(NC(=O)NCc3ccccc3)ccc2OC[C@@H]2O[C@@H](CC(=O)O)CC[C@H]21	x	x	0	x	-1	x
OCC12CO[C@@H]3c4ccccc4[C@H](OC1)N32 (stereo not given in full)	-3	-9	0	0	x	45*
C[C@H]1CN([C@@H](C)CO)C(=O)Cc2cc(NC(=O)Cc3cn(C)c4ccccc34)ccc2O[C@H]1CN(C)Cc1ccc(C(=O)O)cc1	x	x	2	x	0	x
O=C(CC(=O)N/N=C/c1ccc(O)cc1)N/N=C/c1ccc(O)cc1	-4	-22	0	2	24*	1
COCC(=O)N(C)C[C@@H]1Oc2ncc(C3=CCCCC3)cc2C(=O)N([C@H](C)CO)C[C@H]1C	x	x	-1	x	1	x
COc1ccc(C(=O)N/N=C(\c2ccccc2)c2ccccn2)cc1	2	31	-2	9	0	86*
CN1C(=O)c2cc(NC(=O)Nc3ccc(Cl)cc3)ccc2OC[C@@H]2O[C@H](CC(=O)O)CC[C@@H]21	x	x	0	x	0	x
CCc1cccc(NC(=O)Cn2c(=O)oc3cc(S(=O)(=O)N4CCOCC4)ccc32)c1	41*	-29	1	6	0	0
O=C(CSc1ccc(-c2ccccn2)nn1)c1ccc(F)cc1	-4	-27	0	9	2	6
O=C([C@H]1[C@H](CO)[C@H]2Cn3c(cccc3=O)[C@H]2N1Cc1ccncc1)N1CCCCC1	x	x	-3	x	-4	x
O=C(NCc1ccc(OC(F)(F)F)cc1)C1CC(c2ccccc2C(F)(F)F)=NO1 (stereo not given)	-4	-23	0	9	0	38*
Cc1ccc(S(=O)(=O)Nc2ccc(O)c3ccccc23)c(C)c1	55*	-24	-1	-8	0	-1
O=C1NC(Cc2ccc(O)cc2)c2nc3ccc(Br)cc3c(=O)n2-c2cc3ccccc3cc21 (stereo not given)	-2	x	1	43	2	x
Cc1ccc(-c2cnc3c(c2)C(=O)N([C@@H](C)CO)C[C@H](C)[C@@H](CN(C)C(=O)Cc2ccccc2)O3)cc1	x	x	5	x	0	x
Cc1cccc(OCCC(=O)NCC(=O)Nc2cccc(C)c2C)c1	-3	-28	-2	2	19*	0
O=C(Cc1cccs1)N/N=C\c1ccc(O)cc1	1	-32	0	2	x	1
CCN1C(=O)N[C@@H](c2ccccc2)[C@@H](C(=O)OC)[C@H]1C	-1	-25	0	7	1	33*
